The whole screen tested about 580,000 compounds, of which about 6,100 (1.1%) were called active. A call without a number means that no potency is given here. Not shown: some 15% with an inconclusive outcome. Calls come from the whole dose curve; as a rule, active = well fitted inhibition curve with a large enough effect; inconclusive = small, poorly fitted or top-dose-only effect, or another doubt; inactive = no such curve, though single readings can be large or run the other way. This excerpt belongs to a sample that is enriched for actives.

The text below walks through data of PubChem BioAssay AID1671190 (National Center for Advancing Translational Sciences (NCATS), 2021).
Potency is the fitted concentration of half-maximal effect.

Chain of Polyunsaturated fatty acid lipoxygenase ALOX12 (Homo sapiens) (P18054 whole entry, looked up): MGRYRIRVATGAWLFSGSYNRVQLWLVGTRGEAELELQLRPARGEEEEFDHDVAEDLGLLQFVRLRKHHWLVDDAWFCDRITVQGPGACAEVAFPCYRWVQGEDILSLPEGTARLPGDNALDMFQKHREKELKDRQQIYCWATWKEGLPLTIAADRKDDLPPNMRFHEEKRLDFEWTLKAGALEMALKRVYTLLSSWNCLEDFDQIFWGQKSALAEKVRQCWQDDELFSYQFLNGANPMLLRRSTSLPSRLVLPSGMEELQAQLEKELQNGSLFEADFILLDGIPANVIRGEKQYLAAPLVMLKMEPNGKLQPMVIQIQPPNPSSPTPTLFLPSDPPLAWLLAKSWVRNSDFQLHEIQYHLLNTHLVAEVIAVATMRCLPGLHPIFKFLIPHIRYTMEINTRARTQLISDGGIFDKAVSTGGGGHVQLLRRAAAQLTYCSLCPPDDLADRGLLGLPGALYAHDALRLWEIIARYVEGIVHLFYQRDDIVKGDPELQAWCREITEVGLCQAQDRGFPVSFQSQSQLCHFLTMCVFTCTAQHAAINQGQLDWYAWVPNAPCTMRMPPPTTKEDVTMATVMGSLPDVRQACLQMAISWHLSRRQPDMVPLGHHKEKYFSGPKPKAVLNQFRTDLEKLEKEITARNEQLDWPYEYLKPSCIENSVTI

This assay addresses Polyunsaturated fatty acid lipoxygenase ALOX12 (Homo sapiens) (UniProt P18054). Briefly: Primary qHTS assay for inhibitors of human arachidonate 12S-lipoxygenase (ALOX12): Round 2. The note with it: purified 12hLO, xylenol orange hydroperoxide absorbance; series mostly up to 108 µM. The method, boiled down: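 Hydroperoxide product was detected by ferrous iron/xylenol orange as the 573 to 405 nm absorbance ratio. Arachidonic acid at 40 uM (final) was turned over for 30 min at room temperature by 150 nM human 12hLO, pH 7.0 Hepes buffer, after 15 min compound preincubation.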
A general note: Quantitative high-throughput screening tests each substance at several concentrations.
In the case of `Cc1ccccc1S(=O)(=O)N1CCCC(CCC(=O)NCC2CCCCC2)C1` (stereo unspecified), the Potency entry is “inactive”.
Regarding `Cc1cc(=O)oc2c(C)c(OC(C)C(=O)NCc3ccc(S(N)(=O)=O)cc3)ccc12` (stereo unspecified), the Potency entry is “inactive”.
Same read-out and setting: as for `COc1ccc(-c2nc3cnccn3c2NC2CCCCC2)cc1-c1cccc(Cl)c1`, the figure is 7.94 µM (active); as for `CC(=O)NC(C(=O)NC(C)c1cccc(Cl)c1)C(C)C` (stereo unspecified), “inactive”.
Still for that read-out and setting: as for `O=[N+]([O-])c1ccc(Oc2ccc3ccncc3c2)cc1C(F)(F)F`, the entry is “inactive”.
Same read-out and setting: for `COc1ccc2c(c1)CCc1c-2n[nH]c1C(=O)N1CCC(c2noc(COc3ccc(C)cc3)n2)CC1` the value was “inactive”; for `Cc1nc2ccccc2c(C)c1CC(=O)N1CCC(C)CC1`, “inactive”.
For the compound `COc1cccc(CN2CCC(C(=O)NC(c3ccc4c(c3)OCO4)c3ccccn3)CC2)c1` (stereo unspecified), the Potency entry was “inactive”.
Regarding `COc1ccc2nc(SC3CC(=O)N(c4ccc(F)cc4)C3=O)nc(C)c2c1` (stereo unspecified), the Potency result was “inactive”.
Take `CNC(=O)C(C)(C)N1CCC[C@H]1C(=O)N(C)Cc1ccccc1`: the activity change, negative = inhibition was -3.65% [at 176 µM] (inactive).
With `O=C(/C=C/c1ccccc1O)c1ccc(Cl)cc1Cl`, the Potency is 39.8 µM (active).
`Clc1cccc(CN2CCN(Cc3nnsc3Cl)CC2)c1`: the Potency entry is “inactive”.
The same measure, in the same setting: as for `COC(=O)c1ccc2c(c1)nc1n2[C@@H](CNCc2cccc(OC)n2)COC1`, the entry is “inactive”.
Same read-out and setting: as for `CC(=O)c1ccccc1NCC(=O)NCC(F)(F)F`, the entry is “inactive”.
The same measure, in the same setting: as for `CSCCC(=O)NCc1ccccc1F`, the entry is “inactive”; as for `COc1ccc(S(=O)(=O)Nc2nc3ccccc3nc2Nc2cccc(C)c2)cc1`, “inactive”.
For `COc1ccc(CC/C(C)=N/O)cc1`, the Potency result was “inactive”.
Same read-out and setting: as for `COc1ccc(-c2ccccc2CN)cc1`, the entry is “inactive”.
With `CC(C)OC(=O)c1ccc(NCc2cc(O)ccc2O)cc1Cl`, the Potency is 10 µM (active).
On the same count and under the same terms, as for `CCOC(=O)c1c(NC(C)=O)sc2c(OCC(=O)Nc3ccccc3C)c(C)ccc12`, the entry is “inactive”.
On the same count and under the same terms, for `O=C(Nc1ccc2nc(SCC(=O)N3CCCc4ccccc43)sc2c1)c1ccc(F)cc1` the value was “inactive”.
Still for that read-out and setting: as for `CSCC[C@@H](NC(=O)C(c1ccccc1)c1ccccc1)C(=O)O`, the entry is “inactive”.
In the case of `Cc1ccc(C)c(C(C)NC(=S)NCc2ccc(Cl)cc2)c1` (stereo unspecified), the Potency was 31.6 µM (active).
Still for that read-out and setting: as for `CCc1c(C(=O)O)csc1C`, the entry is “inactive”; as for `Cn1c(=O)c2c(ncn2CCC(=O)NCc2ccc(F)cc2)n(C)c1=O`, “inactive”; as for `COc1ccc(-c2noc(CNC(=O)COc3cccc(C)c3C)n2)cc1OC`, “inactive”.
On the same count and under the same terms, as for `C/C(=N\NC(=S)Nc1ccc(C)cc1)c1cc2ccccc2o1`, the figure is 25.1 µM (active); as for `O=C(NN=Cc1ccco1)C(=O)Nc1ccc(Cl)c([N+](=O)[O-])c1`, “inactive”.
Still for that read-out and setting: for `CN(Cc1ccccc1N1CCCC1)C(=O)c1ccc(S(=O)(=O)N2CCOCC2)cc1` the value was “inactive”.
For the compound `FC(F)(F)c1ccc(-n2cn[nH]c2=S)cc1`, the Potency result is “inactive”.
The same measure, in the same setting: for `CC(=O)N1CCc2nc(C3CC3)nc(-c3ccc(Cl)cc3)c2C1` the value was “inactive”.
Still for that read-out and setting: as for `CCc1ccc(NC2Nc3cc(C)nn3S2)cc1` (stereo unspecified), the figure is 25.1 µM (active); as for `CCCc1nc2c(-c3ccc(Cl)cc3)c(C)[nH]n2c(=O)c1Cl`, “inactive”; as for `COc1ccc(C(=O)N2CCC([C@@H]3CNC[C@H]3CO)CC2)cc1OC`, “inactive”.
Same read-out and setting: as for `Cc1cccc(Oc2c(C(F)(F)F)oc3cc(OCC(=O)OCCC(C)C)ccc3c2=O)c1`, the entry is “inactive”; as for `COc1ccc(-c2nn(-c3ccccc3)cc2/C=C\C(=O)Nc2ccc(C(=O)O)cc2)cc1`, 39.8 µM (active).
In the case of `Cc1oc2cc([N+](=O)[O-])c(O)c([N+](=O)[O-])c2c1C(=O)c1ccc(Br)cc1`, the Potency was 28.2 µM (active).
The same measure, in the same setting: for `Cc1oc2cc(OCC(=O)N3CCCCCC3)ccc2c(=O)c1-c1ccc(Cl)cc1` the value was “inactive”.
Regarding `O=C(Nc1ccccc1)Nc1cc(S(=O)(=O)N2CCOCC2)ccc1NCC1CCCO1` (stereo unspecified), the Potency result is “inactive”.
The same measure, in the same setting: as for `S=c1[nH]nc(-c2ccc(Cl)cc2)n1CC1CCCO1` (stereo unspecified), the figure is 44.7 µM (active); as for `Cc1ccc(-c2c3c(nc4sc5c(c24)CCC5)-c2cc(F)ccc2S(=O)(=O)C3)cc1`, “inactive”.
Still for that read-out and setting: for `N#Cc1ccccc1CN1C(=O)S/C(=C/c2cccn2-c2cccc(C(=O)O)c2)C1=O` the value was “inactive”.
Same read-out and setting: for `CC(=O)N1CCC(C(=O)N(C)CC(=O)Nc2ccccc2C(F)(F)F)CC1` the value was “inactive”.
As for `Cn1cc(C(=O)N2CCC(C(N)=O)CC2)c2ccccc21`, the Potency result was “inactive”.
Same read-out and setting: for `CN1CCN(C(=O)c2cccc(C(F)(F)F)c2)CC1` the value was “inactive”; for `N#Cc1cccc(-c2ccc3ncnc(NCc4cccs4)c3c2)c1`, 50.1 µM (active).
On the same count and under the same terms, for `Cc1cc(C)c(NS(=O)(=O)c2ccc(S(=O)(=O)N3CCCC3)cc2)c(C(=O)O)c1` the value was 39.8 µM (active); for `COc1ccc2c(C)c(CC(=O)NCCc3ccccc3)c(=O)oc2c1`, “inactive”; for `O=C(Nc1ccccc1F)c1ccc2c(c1)n(Cc1ccccc1)c(=O)c1ccnn12`, “inactive”.
The same measure, in the same setting: as for `Cc1ccc(C)c(NC(=O)N2CCCC2c2ccco2)c1` (stereo unspecified), the entry is “inactive”; as for `COc1ccccc1-c1cnc(Nc2ccncc2)c2c1CCO2`, “inactive”.
Consider `COc1cc(C(=S)NCc2ccccc2)cc(Br)c1O`, for which the Potency is 39.8 µM (active).
The same measure, in the same setting: as for `CS(=O)(=O)c1ccc(C(=O)NNC(=O)c2cccs2)cc1`, the entry is “inactive”; as for `CNC(=O)NC(=O)CSc1nnc(-c2ccc(F)cc2)n1CC1CCCO1` (stereo unspecified), “inactive”; as for `O=C(OCCN1C(=O)c2ccccc2C1=O)Oc1ccccc1`, “inactive”.
On the same count and under the same terms, as for `CCOC(=O)c1c(C)[nH]c(C(=O)OC)c1C`, the entry is “inactive”; as for `COc1ccc(CC(=O)Nc2ccc(-c3nc4ccccc4s3)c(C)c2)cc1`, “inactive”.
As for `CCOC(=O)NC(CNC(=O)c1ccccc1OC)CC(C)C` (stereo unspecified), the Potency entry is “inactive”.
The same measure, in the same setting: as for `CCN1CCN(c2cc3nc(C)n(Cc4ccccc4)c(=O)c3cc2NC(=O)c2ccccc2F)CC1`, the entry is “inactive”; as for `CC(C)NC(=O)c1cccc2c1CCCN2CC(=O)NCCc1ccccc1`, “inactive”; as for `N#Cc1ccccc1S(=O)(=O)N1CCN(Cc2c(O)ccc3ccccc23)CC1`, 11.2 µM (active).
Same read-out and setting: for `CCOC(=O)N1CCN(C(=O)c2ccc(N3C(=O)CCS3(=O)=O)cc2)CC1` the value was “inactive”.
Still for that read-out and setting: as for `Cc1oc(-c2ccccc2)nc1C(=O)NC(C1CC1)C1CC1`, the entry is “inactive”; as for `O=C(CCNc1c(-c2ccc(F)cc2)nc2cnccn12)Nc1ccc2c(c1)OCO2`, “inactive”.
Take `N#Cc1ncn(CCC(=O)Nc2ccc(F)c(F)c2)n1`: the Potency result was “inactive”.
Regarding `COc1ccc(CCN2C(=O)c3[nH]nc(-c4ccccc4O)c3C2c2ccc(C)cc2)cc1OC` (stereo unspecified), the Potency entry is “inactive”.
The same measure, in the same setting: for `COc1ccc(Oc2c(C)oc3cc(OCC(=O)N4CCNC(=O)C4)ccc3c2=O)cc1` the value was “inactive”.
For the compound `CN(C)C(=O)c1ccc(OCc2coc(-c3ccccc3)n2)cc1`, the Potency result was “inactive”.
Still for that read-out and setting: as for `COc1ccc2cc(C(=O)N3CCN(S(=O)(=O)c4ccccc4C(F)(F)F)CC3)c(C)nc2c1`, the entry is “inactive”; as for `CN(CC1CCOC1)C(=O)Nc1cc(F)c(F)c(F)c1` (stereo unspecified), “inactive”.
As to `CN(CC(=O)NC(C)(C)C)Cc1cccc2cccnc12`, the Potency entry is “inactive”.
Take `C[N+]1(CCNC(=O)/C=N/O)CCCCC1`: the Potency is 6.31 µM (active).
The same measure, in the same setting: for `COc1ccc(-c2cn(-c3ccc(C)cc3)c(=O)n2CC(=O)Nc2ccc(OC)c(OC)c2)cc1` the value was “inactive”; for `CCOc1ccc(OCC)c(NS(=O)(=O)c2ccc3[nH]c(=O)ccc3c2)c1`, “inactive”; for `CCCCCCSc1ccc([C@@H]2[C@H]3C(=O)N(CC)C(=O)[C@H]3[C@]3(C(=O)OC)CCCCN23)cc1`, “inactive”.
Take `CC(C(=O)NC(=O)NC1CCCCC1)n1cnc2c1c(=O)n(C)c(=O)n2C` (stereo unspecified): the Potency entry was “inactive”.
Still for that read-out and setting: for `CCOC(=O)c1c(NC(=O)c2c(-c3ccccc3)noc2C)sc2c1CCC2` the value was “inactive”; for `Cc1ccc(C(CNC(=O)c2cc3ccccc3oc2=O)N(C)C)o1` (stereo unspecified), “inactive”.
For `N#Cc1ccccc1Sc1ccccc1C(=O)OCC(=O)NC1CCCCC1`, the Potency entry is “inactive”.
The same measure, in the same setting: as for `O=C(Cc1ccc(Cl)cc1)Oc1ccc2ccccc2c1`, the entry is “inactive”; as for `CCOC(=O)CSc1nnc(CNC(=O)c2cccs2)n1-c1ccccc1`, “inactive”.
Still for that read-out and setting: for `Cc1nc(-c2ccc(OC(F)(F)F)cc2)sc1C(=O)N1CCCC1` the value was “inactive”.
Take `CCC1CCCCN1C(=O)Cn1cccc1-c1nc(-c2ccc(F)cc2)no1` (stereo unspecified): the Potency entry is “inactive”.
Still for that read-out and setting: for `COc1ccccc1-c1nc(N2CCN(C)CC2)c2ccccc2n1` the value was 28.2 µM (active).
The same measure, in the same setting: for `O=C(CSc1nnc(Cc2ccccc2)n1-n1cccc1)Nc1ccccc1` the value was “inactive”; for `C/C(=N\NC(=O)NC1CCCCC1)c1ccc(OC(F)F)cc1OC(F)F`, “inactive”.
As for `CC1(C(=O)NS(=O)(=O)C2CC2)CCCN(C(=O)CSc2ccccc2)C1` (stereo unspecified), the Potency entry was “inactive”.
For the compound `COc1ccc(CNC(=O)C(C)[C@@H]2CCc3c(C)cc(OCCN4CCOCC4)c(C)c3C2)cc1` (stereo partly specified), the Potency entry was “inactive”.
On to `O=C(NCC1CCOCC1)C1COc2ccccc2O1` (stereo unspecified), for which the Potency result is “inactive”.
Same read-out and setting: as for `O=C(c1cn[nH]c1)N1CC2(CN(Cc3cccc(Cl)c3)CC2COc2ccccc2)C1` (stereo unspecified), the entry is “inactive”.
Consider `O=C(O)/C=C/c1ccc(Cl)cc1Cl`, for which the Potency result was “inactive”.
The same measure, in the same setting: for `CC(C)C(=O)N1CCN(C(=O)c2cc3ccccc3n2C)CC1` the value was “inactive”; for `COc1ccc(/C=C/C2=CC(C)(C)NC(=S)N2)c(OC)c1`, 39.8 µM (active).
The same measure, in the same setting: for `CC(C)(C)NC(=O)C(CCc1ccccc1)n1c(=O)c(-c2ccccc2)nc2ccccc21` (stereo unspecified) the value was “inactive”; for `CCC(CC)C(=O)Nc1cccc(C(=O)N2CCCC2)c1`, “inactive”.
The same measure, in the same setting: for `COc1cccc(C(=O)Nc2ccc3oc(C)nc3c2)c1` the value was “inactive”.
On to `COCc1ccc(CNC(=O)c2ccc(C#N)cc2)cc1`, for which the Potency entry was “inactive”.
In the case of `CCCCN(C)C(=O)CCNC(=O)Cn1cnc2sc3c(c2c1=O)CCCC3`, the Potency result was “inactive”.
As to `O=CN1CCN(C(=O)CCC(=O)O)CC1`, the Potency entry is “inactive”.
`O=C(NC1CCNC1)C1CCN(c2nc(-c3ccccc3)nc3c2CCC3)CC1` (stereo unspecified): the Potency result was “inactive”.
On the same count and under the same terms, as for `O=C(NC(=S)NC1CCCCC1)c1ccc(Cl)cc1`, the figure is 2.82 µM (active).
